A short description of the test: DNA binders displacing acridine orange – biochemical, fluorescence polarization, cherry-pick, artefact control for RAD52 inhibitor project, dose response (AID 652128). Conditions: Salmon sperm DNA/acridine orange FP displacement, DNA binding. Background: In fluorescence polarisation assays a small probe gives low polarisation when free and higher when bound to something large.

Broadly, the AC50 is the concentration at which the activity in the assay is half-maximal.

Some of the results follow. Results filed as inconclusive are left out. Activity calls are given as the source filed them.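 Rule for the calls: active = fitted half-maximal concentration for signal loss at or below twice the highest dose tested, in every separate run (actives reach about 64 µM in these data); inconclusive = runs disagree, or flat partial signal loss, or poor fit; inactive = the rest.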

In the case of `NCCCCCC(=O)N/N=C/c1ccc2nccnc2c1`, the molecule was classed as inactive.
Still for that read-out and setting: the same measure for `CN(C)CCNC(=O)c1ccc(-c2cn3c(-c4ccc(Oc5ccccc5)cc4)cnc3cn2)cc1`: “inactive”; for `COc1cccc2sc(N(CCCN(C)C)C(=O)C(c3ccccc3)c3ccccc3)nc12`: “inactive”; for `COc1ccc2sc(N(CCCN(C)C)C(=O)c3ccc(S(=O)(=O)N(C)C4CCCCC4)cc3)nc2c1`: “inactive”.
Still for that read-out and setting: for `CC(=O)c1cccc(-c2cnc3c(NC=O)cc(-c4ccc(N5CCN(C)CC5)cc4)cn23)c1` the value was “inactive”.
Consider `CCC1CCCCN1CCCNC(=O)c1cc2c(Cl)nc3ccccc3c2s1` (configuration not stated), for which the AC50 is 49 µM (active).
In the case of `COC1=C(N2CCOCC2)C(=O)c2ccccc2C1=O`, the molecule was classed as inactive.
For the molecule `Cc1cc(C)c2nc3nc(C)cc(C)c3c(N)c2c1`, the half-maximal activity concentration (AC50) is 30 µM (active).
For `NC(N)=Nc1nc(-c2ccccc2)c2cc(Cl)ccc2n1`, the outcome was inactive.
The same measure, in the same setting: for `CCN1CCCC1CNC(=O)c1ccc2c(c1)NC(=O)/C(=C\c1ccccc1F)S2` (configuration not stated) the value was “inactive”.
With `COc1ccc2[nH]c3c(C)c4cc[n+](C)cc4c(C)c3c2c1`, the AC50 was 4.3 µM (active).
Consider `CCN(CC)CCn1c2ccc(Cl)cc2c2nc(C)sc21`, for which the molecule was called inactive.
Still for that read-out and setting: for `Cc1c(CCOC(=O)CC23CC4CC(CC(C)(C4)C2)C3)sc[n+]1Cc1ccc([N+](=O)[O-])cc1` the value was “inactive”.
As to `NCCCNC(=S)NCCCN(Cc1ccc(Cl)cc1)c1ccc(Br)cn1`, the outcome was inactive.
The same measure, in the same setting: the same measure for `Nc1ncc(CN2CCCC(C(=O)Nc3ccc(-c4ccco4)cc3)C2)cn1` (configuration not stated): “inactive”; for `Nc1ccc(OCC(O)C[n+]2ccc(CCS(=O)(=O)[O-])cc2)cc1` (configuration not stated): “inactive”.
Take `O=C(/C=C/c1cn(-c2ccccc2)nc1-c1ccc2c(c1)OCCO2)NCCCN1CCOCC1`: the call was inactive.
Same read-out and setting: the same measure for `C=Cn1cc[n+](CC(=O)c2ccc(OC)c(OC)c2)c1`: “inactive”; for `Cc1cc2oc3ccc(NCCC4CCCN4C)cc3c(=O)c2cc1C` (configuration not stated): “inactive”.
As for `CC(=O)Nc1ccc(Nc2c3ccccc3nc3ccccc23)cc1`, the concentration at half-maximal activity (AC50) is 7.66 µM (active).
As to `CN1CCN(CCCNC(=O)c2ccc(/C=C3\Oc4ccccc4N(Cc4ccc(Cl)cc4)C3=O)cc2)CC1`, the call was inactive.
Same read-out and setting: for `COc1ccc(NC(=O)C2C3CCC(O3)C2C(=O)O)cc1OC` (configuration not stated) the value was “inactive”.
The same measure, in the same setting: for `CCN(CC)CCNC(=O)c1ccc(NC(=O)c2cc(-c3ccncc3)nc3ccccc23)cc1` the value was “inactive”; for `C[C@H]1CN([C@@H](C)CO)C(=O)CCCn2nncc2CO[C@@H]1CN(C)C(=O)Nc1ccc(N2CCN(C)CC2)cc1`, “inactive”; for `O=C1CCC(C(=O)OCC(=O)Nc2ccc(OC(F)F)cc2)=NN1`, “inactive”.
`CC(C)C(=O)N1CC(=O)Nc2ccc(F)cc2C1c1ccc(F)cc1` (configuration not stated): the result was inactive.
Same read-out and setting: for `CC(C)[C@@H](C)/C=C/[C@@H](C)[C@H]1CC[C@@H]2[C@]1(C)CCC1[C@]23C=C[C@]2(C[C@@H](O)CC[C@]12C)N(c1ccc([N+](=O)[O-])cn1)O3` (some centres not stated) the value was “inactive”.

The values are drawn from PubChem BioAssay AID652128 (Broad Institute, 2013).
